From the supplement of paper PMC6555819

Columns and labels:
Assay in all cases: PBM binding z-score (relative to random genomic background probes); higher = stronger binding; sequences stand for … in GC…GCGATTGACAGCGTAGAATGAAGG
[1] = system: FXR:RXRa (NR concentration 270 nM, RXRa partner concentration 90 nM)
Summary of the method: (§1)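 Antibodies against each partner of ligand-free nuclear receptor dimers (one per run) detected binding on custom Agilent 4×180K protein-binding microarrays after 1 h incubation. The double-stranded probes had 34-nt variable regions carrying direct-repeat seeds, single-nucleotide variants, half-site ablations and random human genomic background sequences. Binding z-scores, from regression-normalized fluorescence, use the random background probes as reference.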

[2] = system: LXRa:RXRa (NR concentration 270 nM, RXRa partner concentration 90 nM)
Summary of the method: as §1

[3] = system: LXRa homodimer (NR concentration 270 nM)
Summary of the method: as §1

[4] = system: LXRb:RXRa (NR concentration 270 nM, RXRa partner concentration 90 nM)
Summary of the method: as §1

[5] = system: LXRb homodimer (NR concentration 270 nM)
Summary of the method: as §1

[6] = system: PPARa:RXRa (NR concentration 270 nM, RXRa partner concentration 90 nM)
Summary of the method: as §1

[7] = system: PPARg:RXRa (NR concentration 180 nM, RXRa partner concentration 90 nM)
Summary of the method: as §1

[8] = system: PPARg:RXRa 270nM:90nM, anti-RXR (NR concentration 270 nM, RXRa partner concentration 90 nM)
Summary of the method: as §1

[9] = system: PPARg:RXRa 30nM:10nM, anti-RXR (NR concentration 30 nM, RXRa partner concentration 10 nM)
Summary of the method: as §1

[10] = system: PPARg:RXRa 90nM:30nM, anti-RXR (NR concentration 90 nM, RXRa partner concentration 30 nM)
Summary of the method: as §1

[11] = system: PPARg:RXRa DBDmut IVT, anti-RXR (DBD mutation: RXRa K156A/R161A, NR concentration 270 nM, RXRa partner concentration 90 nM)
Summary of the method: as §1

[12] = system: PPARg:RXRa IVT, anti-PPARg (NR concentration 270 nM, RXRa partner concentration 90 nM)
Summary of the method: as §1

[13] = system: PPARg DBDmut:RXRa IVT, anti-PPARg (DBD mutation: PPARg1 K132A/R137A, NR concentration 270 nM, RXRa partner concentration 90 nM)
Summary of the method: as §1

[14] = system: PPARg DBDmut IVT, anti-PPARg (DBD mutation: PPARg1 K132A/R137A, NR concentration 270 nM)
Summary of the method: as §1

[15] = system: PPARg homodimer (NR concentration 180 nM)
Summary of the method: as §1

[16] = system: PXR:RXRa (NR concentration 270 nM, RXRa partner concentration 90 nM)
Summary of the method: as §1

[17] = system: PXR homodimer (NR concentration 270 nM)
Summary of the method: as §1

[18] = system: RARa:RXR (NR concentration 270 nM, RXRa partner concentration 90 nM)
Summary of the method: as §1

[19] = system: RARa homodimer (NR concentration 270 nM)
Summary of the method: as §1

[20] = system: RARb:RXRa (NR concentration 270 nM, RXRa partner concentration 90 nM)
Summary of the method: as §1

Sequence	PBM binding z-score [1]	PBM binding z-score [2]	PBM binding z-score [3]	PBM binding z-score [4]	PBM binding z-score [5]	PBM binding z-score [6]	PBM binding z-score [7]	PBM binding z-score [8]	PBM binding z-score [9]	PBM binding z-score [10]	PBM binding z-score [11]	PBM binding z-score [12]	PBM binding z-score [13]	PBM binding z-score [14]	PBM binding z-score [15]	PBM binding z-score [16]	PBM binding z-score [17]	PBM binding z-score [18]	PBM binding z-score [19]	PBM binding z-score [20]
GAAACAGGGTCAAGGCCAGAGTACGCGTATTGAT	7.06	4.18	-0.0634	3.92	-0.239	6.22	6.82	6.19	3.1	5.15	4.14	5.29	1.43	1.01	2.18	4.41	0.162	4.58	0.267	4.73
ATCTCTAGGTAACAAGTTCAGTTAAAGAGAGGAC	0.755	0.963	0.655	0.642	0.936	1.62	1.48	2.05	0.996	1.57	2.97	2.91	1.33	1.39	1.31	1.79	1.75	0.869	1.39	1.71
CGTCCAAGGTCATGGTCAGTGAAAGAGACTCGAA	6.75	5.27	0.622	4.03	0.455	5.74	5.32	5.75	2	4.28	3.19	3.62	0.127	0.155	3.09	3.98	0.701	4.83	1.11	5.11
GCAGACAGGTGGAACGCAGGTAACTCAGGGTGGC	-0.427	-0.547	-0.822	-0.84	-1.13	-0.427	0.342	-0.6	-0.85	-1.06	-0.523	-0.717	-1.02	-1.2	-0.728	-0.719	-0.596	-0.428	-1.35	-0.55
AGCATGAGGTTATTAAGATCAGGGAATTGCGGTC	1.6	1.5	0.191	1.14	-0.175	2.03	0.647	1.13	0.242	0.454	0.439	0.818	0.518	-0.586	0.577	1.29	0.786	1.44	0.368	1.45
AGAATGAGGTTATTAAGATGAGGGAATTGCGGTC	1.61	1.5	0.433	1.3	0.12	2.54	1.22	1.46	0.735	1.12	2.83	1.97	1.19	0.341	1.28	1.03	0.85	1.22	1.23	1.41
CAAACTATGTCACGAAAGGTCAAAGTCGAATGAC	5.77	6.78	6.81	6.18	2.79	6.44	6.17	5.88	3.01	4.94	5.09	5.93	3	0.957	3.47	6.07	2.12	6.01	2.87	4.92
CGAACGAGGTCAAGGACAGTGAATCTCCGCACGC	7.55	5.54	0.753	4.4	0.542	5.95	7.29	6.61	3.39	5.65	5.22	5.6	0.997	-0.199	2.14	4.9	0.979	5.15	0.619	5.24
TCAGACAGGTGAACGTAACTCAGGTACGCAGTCG	0.443	0.558	-0.111	0.538	-0.313	1.43	1.05	2.06	3.66	2.83	2.71	1.55	0.22	-0.331	0.406	0.573	0.448	0.752	0.0461	1.19
TCTTGTAGATCAAAGGTTAAAAAAGCCGAAGCCT	1.88	2.35	0.549	2.44	0.41	4.79	8.35	8.18	7.69	9.24	2.16	3.58	0.744	0.625	1.22	2.17	0.0944	3.21	0.327	1.69
ATTCAAAGTTCATCTAGGTAACGTAAGATATGCT	6.71	6.24	6.17	3.99	2.84	4.52	4.18	4.51	1.84	3.39	0.894	2.97	2.38	1.91	2.88	4.96	7.34	3.44	1.89	4.93
TTACCAAGGTGAGCTGAGGTCGTTGTTCCAACTC	1.49	1.3	-0.412	0.784	-1.32	1.75	-0.301	1.01	-0.393	0.445	1.27	2.01	-0.911	-0.688	-0.161	5	0.345	2.16	-0.978	1.79
TGAATGAGGTTAAAGATCAGCGAACGTGGCGTCG	2.99	2.46	-0.568	1.62	0.0932	4.55	5.87	6.26	5.47	6.67	2.09	3.38	1.34	0.131	0.5	1.89	-0.0611	2.82	-0.162	1.88
TAGACAGGGTCAAAGGCCAGAGTACGAATGTCGA	7.27	4.51	-0.0175	3.89	0.611	5.99	7.49	6.93	4.3	6.42	0.674	3.81	1.39	0.376	1.55	4.13	0.121	5.65	0.0319	4.28
CCTACTGGGCCATCCGGTCATTGATATCAACGTT	0.445	0.184	1.03	0.144	0.244	1.37	1.4	2.5	0.753	1.81	3.87	4.21	-0.352	-0.431	0.811	-0.0327	-0.0108	0.187	-0.315	1.42
CCGACTGGGGCAAGGTTACGATAACGCACAGCCA	0.216	0.654	-0.354	0.677	-1.27	2.06	2.79	3.25	0.969	2.5	3.36	3.57	-0.0114	-0.572	0.143	0.367	-0.626	0.767	-0.286	1.66
GTACCAAGGTGAGTAGGTCGTTGATGAGTAGGCG	0.04	0.0147	-0.31	-0.286	-0.924	1.17	0.822	0.888	-0.11	0.35	1.77	2.68	-0.145	-1.14	0.691	0.089	0.0427	0.391	0.166	1.16
TCTATTAGTTGTTTAGGGCAACCGAAACAGCGGA	0.479	0.468	0.25	0.727	1.15	0.938	-0.0257	2.1	3.88	2.99	1.98	1.19	1.27	0.951	0.794	0.621	0.33	0.698	1.2	1.13
CAAACTAGGTCACCGGAAGGTTAAAGTCCGCATG	5.17	4.53	1.89	3.61	0.743	5.67	9.32	7.58	5.78	7.27	8.22	9.06	2.44	1.44	3.7	3.98	0.858	5.18	0.971	4.78
